Bioassay records as filed in PubChem BioAssay.
MCF10A rerep: induces DNA re-replication in MCF 10a normal breast cells | MCF 10A DNA re-replication, Hoechst nuclear intensity, 48 h | Potency, µM (series often up to 46.1 µM), actives largely listed as activators | 2.9% of 350,000 active; further: nearly all actives have a fitted effect of over 50% in size
KB-V1 cytotox: KB-V1 MDR subline cytotoxicity. KB-V1 MDR cells viability, CellTiter-Glo, 72 h. AID 1347076. 3.4% of 400,000 active. Potency, µM (series often up to 46.1 µM), most hits filed as cytotoxic; further: nearly all actives have a fitted effect of over 60% in size
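Cells of the MDR subline KB-V1 are plated, dosed with compound at multiple concentrations, and incubated 72 h at 37 degrees C; CellTiter-Glo is then added and luminescence read after 10 min.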
RGS4 inhibitor: blocks human RGS4-accelerated GTP hydrolysis. Potency, µM (doses to about 114 µM), most hits filed as inhibitors. 0.039% of 390,000 active. Transcreener GDP fluorescence polarization, RGS4-accelerated GTP hydrolysis; further: nearly all actives have a fitted effect of over 75% in size
Target sequence (P49798 whole entry, looked up): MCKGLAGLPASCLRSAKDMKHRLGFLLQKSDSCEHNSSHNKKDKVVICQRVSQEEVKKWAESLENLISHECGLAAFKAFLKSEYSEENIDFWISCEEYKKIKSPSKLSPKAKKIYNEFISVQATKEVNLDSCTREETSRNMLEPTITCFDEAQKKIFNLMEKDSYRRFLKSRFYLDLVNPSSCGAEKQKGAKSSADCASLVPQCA
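MLSMR compounds (23 nl, pin-transferred) preincubated 10 min at room temperature with a 500nM (2x) first reagent, then RGS4 at 900nM (2x) plus Transcreener GDP mix added; fluorescence polarization (620/688 nm) read before and after 90 min at 30 °C.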
PTAP TSG101 blk: blocks PTAP/TSG101 interaction to inhibit HIV-1 budding | Q99816 | Fluorescence polarization, FITC-PTAP peptide / Tsg101 binding | Potency, µM (titrated, usually from 115 µM), most hits filed as inhibitors | 340,000 tested, under 10 active | AID 493005; active means well fitted inhibition curve with a large enough effect in the main read-out, with a control signal flat, not every such curve was filed as active; inconclusive means small, poorly fitted or top-dose-only effect, or effect the other way, or a change in a side signal; inactive means no such curve, though single readings can be large or run the other way
Target sequence (Q99816 whole entry, looked up): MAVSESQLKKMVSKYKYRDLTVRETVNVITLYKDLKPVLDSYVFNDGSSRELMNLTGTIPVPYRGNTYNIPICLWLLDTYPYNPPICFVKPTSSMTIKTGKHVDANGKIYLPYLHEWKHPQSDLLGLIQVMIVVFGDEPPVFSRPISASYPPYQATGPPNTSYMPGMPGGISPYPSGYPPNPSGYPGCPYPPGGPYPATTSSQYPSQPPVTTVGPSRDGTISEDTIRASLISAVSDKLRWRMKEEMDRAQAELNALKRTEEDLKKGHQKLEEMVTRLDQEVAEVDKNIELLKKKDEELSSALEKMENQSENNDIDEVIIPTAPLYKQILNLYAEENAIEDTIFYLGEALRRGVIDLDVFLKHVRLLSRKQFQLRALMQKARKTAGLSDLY
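Fluorescence anisotropy tracks displacement of a FITC-tagged PTAP peptide (50 nM) from the Tsg101 binding domain (10 uM), following a 20 min room-temperature incubation at pH 7.5.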
SW480 rereplic: DNA re-replication induction in SW480 cells. SW480 DNA re-replication, Hoechst DNA content imaging, 48 h. Potency, µM (series often up to 46.1 µM), usual class: activators. 1.8% of 340,000 active. AID 624297; further: nearly all actives have a fitted effect of over 55% in size
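Cells (250 per well) received 23 nL compound or DMSO by pin tool and were kept 48 hr at 37 C, 5% CO2. Nuclei were then stained with Hoechst for 40 min and scanned for DNA content.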
KB-3-1 cytotox: KB-3-1 parental cell cytotoxicity; KB-3-1 viability, CellTiter-Glo ATP luminescence, 72 h; Potency, µM (titrated, usually from 46.1 µM), actives largely listed as cytotoxic; 1.4% of 400,000 active; AID 1347075; further: nearly all actives have a fitted effect of over 60% in size
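Viability of parental KB-3-1 cells, measured by CellTiter-Glo luminescence, followed a 72 h incubation at 37 °C with pinned compounds in phenol-red-free DMEM containing 10% FBS.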
A number is an active result. In the library only some 6.6% were active in any assay of this set; here they are far more common. Unless noted, the call rests on the fitted dose curve; in most records, active means well fitted curve in the direction sought with a large enough effect; inconclusive means small, poorly fitted or top-dose-only effect, or another doubt; inactive means no such curve, though single readings can be large; an effect the other way counts as inactive or inconclusive.

How did Cc1c(O)ccc2c(CC(=O)N[C@@H](Cc3ccccc3)C(=O)O)cc(=O)oc12 do in these assays?
MCF10A rerep: 23.1µM; KB-V1 cytotox: inactive; RGS4 inhibitor: inactive; PTAP TSG101 blk: inactive; SW480 rereplic: inconclusive; KB-3-1 cytotox: inactive

How did O=C(Nc1nnc(SCC(=O)N2CCCc3ccccc32)s1)c1ccccc1 do in these assays?
MCF10A rerep: inactive; KB-V1 cytotox: inconclusive; RGS4 inhibitor: inactive; PTAP TSG101 blk: inactive; SW480 rereplic: inactive; KB-3-1 cytotox: inactive

How did Cc1ncoc1C(=O)NC1CCCc2c1cnn2-c1cc(F)cc(F)c1 (configuration not stated) do in these assays?
KB-V1 cytotox: inconclusive; KB-3-1 cytotox: inactive

What do the screens show for `Cc1ccc(NC(=O)Cn2nc(C)c3nn(-c4ccc(Cl)cc4)c(C)c3c2=O)cc1C`?
RGS4 inhibitor: inactive

Results for COc1ccc(CCNc2oc(/C=C/c3ccc(OC)c(OC)c3)nc2C#N)cc1 ?
RGS4 inhibitor: inactive

How did CCCC(=O)NC1CCc2cc(OC)c(OC)c(OC)c2-c2ccc(OC)c(=O)cc21 (configuration not stated) do in these assays?
MCF10A rerep: inconclusive; KB-V1 cytotox: 2.9µM; RGS4 inhibitor: inactive; PTAP TSG101 blk: inactive; SW480 rereplic: 0.0046µM; KB-3-1 cytotox: 0.13µM

Results for Cc1ccc(CN2CCN(/N=C/c3ccc(C)s3)CC2)c(C)c1 ?
MCF10A rerep: inactive; KB-V1 cytotox: 16µM; RGS4 inhibitor: inactive; PTAP TSG101 blk: inactive; SW480 rereplic: 16µM; KB-3-1 cytotox: inactive

What do the screens show for `O=C(/C=C/c1ccc(Cl)cc1Cl)Nc1ccc(CN2CCOCC2)cc1`?
MCF10A rerep: 8.2µM; KB-V1 cytotox: inactive; RGS4 inhibitor: inactive; PTAP TSG101 blk: inactive; SW480 rereplic: inconclusive; KB-3-1 cytotox: inconclusive

Results for Cc1cccc(N2CCN(C3(c4ccccc4)C(=O)c4ccccc4C3=O)CC2C)c1 (configuration not stated) ?
KB-V1 cytotox: inconclusive; RGS4 inhibitor: inactive; KB-3-1 cytotox: inactive

How did CCOC(=O)c1cnc(Nc2ccc(OCC)cc2)nc1C do in these assays?
MCF10A rerep: inconclusive; KB-V1 cytotox: inactive; RGS4 inhibitor: inactive; PTAP TSG101 blk: inactive; SW480 rereplic: inactive; KB-3-1 cytotox: inactive

What do the screens show for `Cc1ccc(NS(=O)(=O)c2ccc3c(c2)N(C)C(=O)CO3)cc1C`?
KB-V1 cytotox: inactive; KB-3-1 cytotox: inactive

Results for COc1ccc(CN2CCN(Cc3cc(=O)oc4cc(C)ccc34)CC2)c(OC)c1OC ?
MCF10A rerep: 6.5µM; KB-V1 cytotox: inactive; RGS4 inhibitor: inactive; PTAP TSG101 blk: inactive; SW480 rereplic: inactive; KB-3-1 cytotox: inactive

What do the screens show for `Cc1ccc(NC(=S)NNC(=O)c2c(Cl)c(C)nn2C)cc1`?
MCF10A rerep: inconclusive; KB-V1 cytotox: 16.4µM; RGS4 inhibitor: inactive; PTAP TSG101 blk: inactive; SW480 rereplic: inactive; KB-3-1 cytotox: inactive

What do the screens show for `Cc1ccc(C)c(-n2ccnc2SCC(=O)c2c(N)n(C3CC3)c(=O)[nH]c2=O)c1`?
MCF10A rerep: inactive; KB-V1 cytotox: inactive; RGS4 inhibitor: inactive; PTAP TSG101 blk: inactive; SW480 rereplic: 18µM; KB-3-1 cytotox: inactive

Results for O=c1c2cc(NC(=S)N3CCC(N4CCCCC4)CC3)ccc2nc2n1CCCCC2 ?
MCF10A rerep: inactive; KB-V1 cytotox: inactive; RGS4 inhibitor: inactive; PTAP TSG101 blk: inactive; SW480 rereplic: inactive; KB-3-1 cytotox: inactive

What do the screens show for `COc1cccc(N2CCN(Cc3nc4scc(-c5ccccc5)c4c(=O)[nH]3)CC2)c1`?
MCF10A rerep: 10µM; KB-V1 cytotox: 9.2µM; RGS4 inhibitor: inactive; PTAP TSG101 blk: inactive; SW480 rereplic: inconclusive; KB-3-1 cytotox: inconclusive

What do the screens show for `CCOc1ccc(C(=O)Nc2c(C(=O)Nc3ccccc3OC)oc3ccccc23)cc1OCC`?
KB-V1 cytotox: inactive; RGS4 inhibitor: inactive; KB-3-1 cytotox: inactive

What do the screens show for `COc1ccc(CNC(=O)Cn2c(-c3ccccc3)cc(C(C)=O)c2C)cc1OC`?
KB-V1 cytotox: inconclusive; RGS4 inhibitor: inactive; KB-3-1 cytotox: inactive

How did COc1ccccc1CNc1nc(NC(C)C)nc2ccsc12 do in these assays?
KB-V1 cytotox: 10µM; KB-3-1 cytotox: inconclusive

What do the screens show for `O=C1C2CC=CCC2C(=O)N1c1ccc(Cc2ccncc2)cc1` (configuration not stated)?
MCF10A rerep: inconclusive; KB-V1 cytotox: 16.4µM; RGS4 inhibitor: inactive; PTAP TSG101 blk: inactive; SW480 rereplic: inactive; KB-3-1 cytotox: inconclusive

How did CC(C)c1ccc(/C=C/C(=O)N2CCCCCC2)cc1 do in these assays?
MCF10A rerep: 23µM; KB-V1 cytotox: inactive; RGS4 inhibitor: inactive; PTAP TSG101 blk: inactive; SW480 rereplic: inactive; KB-3-1 cytotox: inactive

Results for CCc1ccc(NC(=O)c2nc(SCc3ccccc3F)ncc2Cl)cc1 ?
KB-V1 cytotox: inactive; KB-3-1 cytotox: inactive

How did CC1(C)CC(=O)c2cc(C(=O)O)c(=O)n(-c3ccccc3)c2C1 do in these assays?
MCF10A rerep: inactive; KB-V1 cytotox: inactive; RGS4 inhibitor: inactive; PTAP TSG101 blk: inactive; SW480 rereplic: inactive; KB-3-1 cytotox: inactive

How did COc1ccc(Cl)cc1NS(=O)(=O)c1cccc(C(=O)NC2CC2)c1 do in these assays?
MCF10A rerep: inactive; KB-V1 cytotox: 18µM; RGS4 inhibitor: inactive; PTAP TSG101 blk: inactive; SW480 rereplic: inactive; KB-3-1 cytotox: inactive

Results for CN1/C(=C\C(=O)c2cncc(Br)c2)C(C)(C)c2ccccc21 ?
MCF10A rerep: 16µM; KB-V1 cytotox: inconclusive; RGS4 inhibitor: inactive; PTAP TSG101 blk: inactive; SW480 rereplic: inconclusive; KB-3-1 cytotox: inconclusive

Results for O=C(Nc1ccc2nc3n(c(=O)c2c1)CCCCC3)c1cc([N+](=O)[O-])ccc1F ?
MCF10A rerep: 14.6µM; KB-V1 cytotox: inactive; RGS4 inhibitor: inactive; PTAP TSG101 blk: inactive; SW480 rereplic: 16.4µM; KB-3-1 cytotox: inconclusive

How did COc1ccc(CCNCc2c(C(=O)O)c(C)n(Cc3c(F)cccc3Cl)c2C)cc1OC do in these assays?
KB-V1 cytotox: inconclusive; RGS4 inhibitor: inactive; KB-3-1 cytotox: inactive
